Results filed as inconclusive are left out. Active and inactive are the calls of the source. Calls come from the whole dose curve; as a rule, active = well fitted activation curve with a large enough effect in the repeat runs; inconclusive = weak or mixed curves; inactive = flat fitted curve, though single readings scatter.
test: A CellTox Green Cytotoxicity Assay to monitor cytotoxicity in HepG2 cells - 0 hour (AID 1224882); settings: CellTox Green fluorescence; series mostly up to 76.8 µM; cytotoxicity: at the top concentration; note: nearly all actives have a fitted effect of over 35% in size
Procedure, shortened: (§1)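 Using 1536-well format, dye-containing HepG2 suspension was seeded, allowed 5 h at 37 C/5% CO2, dosed by pintool with compounds, positive and negative controls, and imaged for fluorescence across 40 h.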
% is set by controls: 0 for no effect and ±100 for the full control effect.

Q: With `CC(=O)Oc1ccc2c(c1)CC[C@@H]1[C@@H]2CC[C@]2(C)[C@@H](O)CC[C@@H]12` as the molecule, how does the “cytotoxicity” value read?
A: The value was -0.479% [at 35.3 µM] (inactive).

Q: For `CNC(=O)N(c1ccccc1)c1ccccc1`, which “cytotoxicity” value is on record?
A: The value was 1.17% (inactive).

Q: For `CC(=O)OCC(=O)[C@H]1CC[C@H]2[C@@H]3CCC4=CC(=O)CC[C@]4(C)[C@H]3CC[C@]12C`, which “cytotoxicity” value is on record?
A: Its value is -0.183% [at 35.3 µM] (inactive).

Q: For `CCCCCCCCCCCC[N+](C)(C)CC(=O)[O-]`, which “cytotoxicity” value is on record?
A: Its value is 2.53% (inactive).

Q: For `CCCC1C(CC)=CC(CC)=CN1c1ccccc1` (stereo unspecified), which “cytotoxicity” value is on record?
A: The value was 6.23% (inactive).

Q: For `C1COCO1`, which “cytotoxicity” value is on record?
A: Its value is -1.64% (inactive).

Q: With `O=C(c1ccc(O)cc1)c1ccc(Cl)cc1` as the molecule, how does the “cytotoxicity” value read?
A: Its value is -5% (inactive).

test: A CellTox Green Cytotoxicity Assay to monitor cytotoxicity in HepG2 cells - 32 hour (AID 1224883); settings: CellTox Green fluorescence; series mostly up to 76.8 µM; cytotoxicity increase: at the top concentration; note: nearly all actives have a fitted effect of over 50% in size; note: potency is the fitted concentration of half-maximal effect
Procedure, shortened: as §1

Q: For `C=CC(=O)NCOCC(C)C`, which “cytotoxicity increase” value is on record?
A: Its value is -6.03% (inactive).

Q: For `CC(C)C(OC(=O)c1ccccc1)C(C)(C)COC(=O)c1ccccc1` (stereo unspecified), which “cytotoxicity increase” value is on record?
A: The value was -0.347% (inactive).

Q: With `C=CCNc1nc(NCC=C)nc(N2CCN(C(c3ccc(F)cc3)c3ccc(F)cc3)CC2)n1` as the molecule, how does the “cytotoxicity increase” value read?
A: The value was -17.8% [at 35.3 µM] (inactive).

Q: With `CCCCN(CCCC)C(=S)SSC(=S)N(CCCC)CCCC` as the molecule, how does the “cytotoxicity increase” value read?
A: Its value is 10.4% (inactive).

Q: With `Fc1ccccc1[C@@H](F)COC1CCC(Nc2ncnc3[nH]ncc23)CC1` (stereo partly specified) as the molecule, how does the “cytotoxicity increase” value read?
A: The value was 17.1% (inactive).

Q: For `CC1=CC(O)CC(C)(C)C1` (stereo unspecified), which “cytotoxicity increase” value is on record?
A: The value was 7.23% (inactive).

Q: For `O=c1[nH]c2ccc(S(=O)CCN3CCC(Cc4ccc(F)cc4)CC3)cc2o1` (stereo unspecified), which “cytotoxicity increase” value is on record?
A: Its value is 14.9% (inactive).

Q: For `CCOC(=O)N1CCC(n2c(=O)[nH]c3cc(Cl)ccc32)CC1`, which “cytotoxicity increase” value is on record?
A: The value was -1.74% [at 35.3 µM] (inactive).

Q: With `NC(=O)N(O)[C@@H]1C=C[C@H](Oc2cccc(Oc3ccc(F)cc3)c2)C1` as the molecule, how does the Potency read?
A: Its Potency is 38.9 µM (active).

Q: Which “cytotoxicity increase” value does the source give for `CCCCC(CC)C(=O)OCCOCCOCCOCCOC(=O)C(CC)CCCC` (stereo unspecified) here?
A: The value was -1.09% (inactive).

Q: For `O=[N+]([O-])c1cccc(S(=O)(=O)NCCNS(=O)(=O)c2cccc([N+](=O)[O-])c2)c1`, which “cytotoxicity increase” value is on record?
A: The value was 19.8% [at 35.3 µM] (inactive).

Q: With `CCCCC1C(=O)N(c2ccccc2)N(c2ccc(O)cc2)C1=O` (stereo unspecified) as the molecule, how does the Potency read?
A: Its Potency is 10.7 µM (active).

Q: With `CC(C)(C)C(=O)O` as the molecule, how does the “cytotoxicity increase” value read?
A: The value was 1.37% (inactive).

Q: For `C(=C\c1ccccc1)/CN1CCN(C(c2ccccc2)c2ccccc2)CC1`, which “cytotoxicity increase” value is on record?
A: Its value is 19.6% [at 35.3 µM] (inactive).

Q: For `COc1cc2ncnc(Nc3ccc(F)c(Cl)c3)c2cc1OCCCN1CCOCC1`, which Potency is on record?
A: Its Potency is 23.9 µM (active).

Q: For `CC1CC(=O)NN=C1c1ccc(NCC(C)(C)NCC(O)COc2cc(Cl)ccc2C#N)cc1` (stereo unspecified), which “cytotoxicity increase” value is on record?
A: Its value is -2.75% [at 35.3 µM] (inactive).

Q: For `CC(CCc1ccc2c(c1)OCO2)NN` (stereo unspecified), which “cytotoxicity increase” value is on record?
A: The value was -0.252% [at 35.3 µM] (inactive).

Q: With `CCCCCCCCCOC(C)=O` as the molecule, how does the “cytotoxicity increase” value read?
A: The value was -3.43% (inactive).

Q: Which “cytotoxicity increase” value does the source give for `CCCCCCOC(=O)C(C)C` here?
A: The value was -13.6% (inactive).

Q: Which “cytotoxicity increase” value does the source give for `CCCOC(=O)c1ccc(C(=O)OCCC)nc1` here?
A: The value was 7.92% (inactive).

Q: With `CO/N=C1\CN(c2nc3c(cc2F)c(=O)c(C(=O)O)cn3C2CC2)CC1CN` (stereo unspecified) as the molecule, how does the “cytotoxicity increase” value read?
A: The value was -13.6% [at 35.3 µM] (inactive).

Q: With `CCCCCCCCCCCC[N+](C)(C)CCCS(=O)(=O)[O-]` as the molecule, how does the “cytotoxicity increase” value read?
A: Its value is 24% (inactive).

Q: For `C/C=C/C=C/CCCCCCCO`, which “cytotoxicity increase” value is on record?
A: Its value is 16.6% (inactive).

Q: With `CCOC(=O)CC(=O)C(=O)OCC` as the molecule, how does the “cytotoxicity increase” value read?
A: The value was 8.04% (inactive).

Q: Which “cytotoxicity increase” value does the source give for `O=C1NCCN1` here?
A: The value was -2.72% (inactive).

Q: For `Nc1nccs1`, which “cytotoxicity increase” value is on record?
A: Its value is -1.49% (inactive).

Q: For `Cc1ccc(Nc2nccc(N(C)c3ccc4c(C)n(C)nc4c3)n2)cc1S(N)(=O)=O`, which “cytotoxicity increase” value is on record?
A: Its value is -0.0309% [at 35.3 µM] (inactive).

Q: Which “cytotoxicity increase” value does the source give for `O=S1OCCO1` here?
A: Its value is -0.0706% (inactive).

Q: Which “cytotoxicity increase” value does the source give for `CC1CC(O)CC(C)(C)C1` (stereo unspecified) here?
A: Its value is 11.8% (inactive).

Q: For `CCCCC(=O)O[C@]1(C(=O)CO)[C@@H](C)C[C@H]2[C@@H]3CCC4=CC(=O)C=C[C@]4(C)[C@@]3(F)[C@@H](O)C[C@@]21C`, which “cytotoxicity increase” value is on record?
A: The value was 19.8% (inactive).

Q: For `CC(=O)[C@H]1CC[C@H]2[C@@H]3C[C@H](C)C4=CC(=O)CC[C@]4(C)[C@H]3[C@@H](O)C[C@]12C`, which “cytotoxicity increase” value is on record?
A: Its value is 4.58% [at 35.3 µM] (inactive).

Q: Which “cytotoxicity increase” value does the source give for `CNC(=O)N(c1ccccc1)c1ccccc1` here?
A: The value was 9.95% (inactive).

Q: Which “cytotoxicity increase” value does the source give for `CC(=O)OCC(=O)[C@H]1CC[C@H]2[C@@H]3CCC4=CC(=O)CC[C@]4(C)[C@H]3CC[C@]12C` here?
A: The value was -1.1% [at 35.3 µM] (inactive).

Q: With `CCCC1C(CC)=CC(CC)=CN1c1ccccc1` (stereo unspecified) as the molecule, how does the “cytotoxicity increase” value read?
A: The value was 4.31% (inactive).

Q: With `C1COCO1` as the molecule, how does the “cytotoxicity increase” value read?
A: Its value is 1.18% (inactive).

Q: Which “cytotoxicity increase” value does the source give for `O=C(c1ccc(O)cc1)c1ccc(Cl)cc1` here?
A: The value was -0.102% (inactive).

test: A CellTox Green Cytotoxicity Assay to monitor cytotoxicity in HEK293 cells - 8 hour (AID 1224884); settings: CellTox Green fluorescence; series mostly up to 76.8 µM; cytotoxicity increase: at the top concentration; note: nearly all actives have a fitted effect of over 35% in size
Procedure, shortened: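 Fluorescence intensity, read at 0, 8, 16, 24, 32 and 40 h of compound treatment, reflected dye binding to DNA of dead HEK293 cells; compounds (23 nL, DMSO) were added 5 h after plating cells with reagent.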

Q: With `C=CCNc1nc(NCC=C)nc(N2CCN(C(c3ccc(F)cc3)c3ccc(F)cc3)CC2)n1` as the molecule, how does the “cytotoxicity increase” value read?
A: Its value is 22.1% [at 35.3 µM] (inactive).

Q: For `CCCCN(CCCC)C(=S)SSC(=S)N(CCCC)CCCC`, which “cytotoxicity increase” value is on record?
A: The value was 8.63% (inactive).

Q: For `CC1=CC(O)CC(C)(C)C1` (stereo unspecified), which “cytotoxicity increase” value is on record?
A: The value was -1.12% (inactive).

Q: Which “cytotoxicity increase” value does the source give for `O=c1[nH]c2ccc(S(=O)CCN3CCC(Cc4ccc(F)cc4)CC3)cc2o1` (stereo unspecified) here?
A: The value was -8.28% (inactive).

Q: With `CCOC(=O)N1CCC(n2c(=O)[nH]c3cc(Cl)ccc32)CC1` as the molecule, how does the “cytotoxicity increase” value read?
A: Its value is -1.92% [at 35.3 µM] (inactive).

Q: Which “cytotoxicity increase” value does the source give for `NC(=O)N(O)[C@@H]1C=C[C@H](Oc2cccc(Oc3ccc(F)cc3)c2)C1` here?
A: Its value is 13.4% (inactive).

Q: With `O=[N+]([O-])c1cccc(S(=O)(=O)NCCNS(=O)(=O)c2cccc([N+](=O)[O-])c2)c1` as the molecule, how does the “cytotoxicity increase” value read?
A: The value was 1.35% [at 35.3 µM] (inactive).

Q: With `CCCCC1C(=O)N(c2ccccc2)N(c2ccc(O)cc2)C1=O` (stereo unspecified) as the molecule, how does the “cytotoxicity increase” value read?
A: The value was 10.6% [at 35.3 µM] (inactive).

Q: Which “cytotoxicity increase” value does the source give for `C(=C\c1ccccc1)/CN1CCN(C(c2ccccc2)c2ccccc2)CC1` here?
A: The value was -0.441% [at 35.3 µM] (inactive).

Q: With `COc1cc2ncnc(Nc3ccc(F)c(Cl)c3)c2cc1OCCCN1CCOCC1` as the molecule, how does the “cytotoxicity increase” value read?
A: The value was 0.158% [at 35.3 µM] (inactive).

Q: Which “cytotoxicity increase” value does the source give for `CC1CC(=O)NN=C1c1ccc(NCC(C)(C)NCC(O)COc2cc(Cl)ccc2C#N)cc1` (stereo unspecified) here?
A: Its value is -0.383% [at 35.3 µM] (inactive).

Q: With `CC(CCc1ccc2c(c1)OCO2)NN` (stereo unspecified) as the molecule, how does the “cytotoxicity increase” value read?
A: Its value is 0.672% [at 35.3 µM] (inactive).

Q: For `O=C(N[C@@H](c1ccccc1)[C@@H]1CCCCN1)c1cccc(C(F)(F)F)c1Cl`, which “cytotoxicity increase” value is on record?
A: Its value is 2.51% (inactive).

Q: Which “cytotoxicity increase” value does the source give for `CCCCCCCCCOC(C)=O` here?
A: The value was -5.44% (inactive).

Q: For `CCCCCCOC(=O)C(C)C`, which “cytotoxicity increase” value is on record?
A: The value was 10.7% (inactive).

Q: Which “cytotoxicity increase” value does the source give for `CCCOC(=O)c1ccc(C(=O)OCCC)nc1` here?
A: Its value is -7.1% (inactive).

Q: With `CO/N=C1\CN(c2nc3c(cc2F)c(=O)c(C(=O)O)cn3C2CC2)CC1CN` (stereo unspecified) as the molecule, how does the “cytotoxicity increase” value read?
A: The value was -7.98% [at 35.3 µM] (inactive).

Q: Which “cytotoxicity increase” value does the source give for `C/C=C/C=C/CCCCCCCO` here?
A: Its value is 1.07% (inactive).

Q: Which “cytotoxicity increase” value does the source give for `CCOC(=O)CC(=O)C(=O)OCC` here?
A: Its value is 2.73% (inactive).

Q: Which “cytotoxicity increase” value does the source give for `Cc1ccc(Nc2nccc(N(C)c3ccc4c(C)n(C)nc4c3)n2)cc1S(N)(=O)=O` here?
A: Its value is -7.22% [at 35.3 µM] (inactive).

Q: For `O=S1OCCO1`, which “cytotoxicity increase” value is on record?
A: The value was 0.0213% (inactive).

Q: Which “cytotoxicity increase” value does the source give for `CC1CC(O)CC(C)(C)C1` (stereo unspecified) here?
A: The value was 16.5% (inactive).

Q: With `CCCCC(=O)O[C@]1(C(=O)CO)[C@@H](C)C[C@H]2[C@@H]3CCC4=CC(=O)C=C[C@]4(C)[C@@]3(F)[C@@H](O)C[C@@]21C` as the molecule, how does the “cytotoxicity increase” value read?
A: The value was -5.62% (inactive).

Q: With `CC(=O)[C@H]1CC[C@H]2[C@@H]3C[C@H](C)C4=CC(=O)CC[C@]4(C)[C@H]3[C@@H](O)C[C@]12C` as the molecule, how does the “cytotoxicity increase” value read?
A: The value was 6.8% [at 35.3 µM] (inactive).

Q: For `CC(=O)Oc1ccc2c(c1)CC[C@@H]1[C@@H]2CC[C@]2(C)[C@@H](O)CC[C@@H]12`, which “cytotoxicity increase” value is on record?
A: The value was -2.56% [at 35.3 µM] (inactive).

Q: With `CC(=O)OCC(=O)[C@H]1CC[C@H]2[C@@H]3CCC4=CC(=O)CC[C@]4(C)[C@H]3CC[C@]12C` as the molecule, how does the “cytotoxicity increase” value read?
A: The value was 3.03% [at 35.3 µM] (inactive).

Q: With `CCCC1C(CC)=CC(CC)=CN1c1ccccc1` (stereo unspecified) as the molecule, how does the “cytotoxicity increase” value read?
A: The value was 0.64% (inactive).

Q: Which “cytotoxicity increase” value does the source give for `C1COCO1` here?
A: Its value is 5.4% (inactive).
